Bioassay records from PubChem BioAssay.
SARS PLP yeast: qHTS of Yeast-based Assay for SARS-CoV PLP; S. cerevisiae expressing SARS-CoV PLpro, growth rescue; AID 485353, 2010; Potency, µM (highest dose often 32.9 µM), most hits filed as activators; 330,000 tested, 0.19% active; calls by dose curve; further: nearly all actives have a fitted effect of over 55% in size
HCV inhibitor: qHTS Assay for Inhibitors of Hepatitis C Virus (HCV); Huh7.5.1 HCVcc-Cre infection, luciferase reporter, 44 h; Potency, µM (highest dose often 41.8 µM), most hits filed as inhibitors; 340,000 tested, 3.4% active
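After 44 h co-culture of compound, cells and HCVcc-Cre (~0.5 moi), substrate is added for 15 min at room temperature and luciferase measured over 15 sec. Cells were seeded at 1,000/well and pre-cultured 4 h.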
Pf growth 96h: Primary qHTS for delayed death inhibitors of the malarial parasite plastid, 96 hour incubation; P. falciparum luciferase reporter growth, 96 h; Potency, µM (highest dose often 28.7 µM), hits mostly inhibitors; 320,000 tested, 6.9% active; AID 504834, 2011
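Readout is luminescence from an integrated firefly luciferase in P. falciparum. Red cells, 2% hematocrit and 0.05% parasitemia final, were cultured with compound through two parasite generations (96 hours) at 37 C, 5% CO2.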
Pf growth 48h: Primary qHTS for delayed death inhibitors of the malarial parasite plastid, 48 hour incubation; 310,000 tested, 5.9% active; AID 504832, 2011; P. falciparum luciferase growth in erythrocytes, 48 h; Potency, µM (series often up to 28.7 µM), hits mostly inhibitors
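First compound was added to culture medium, then infected red cells at 0.1% parasitemia and 2% hematocrit (final). After incubation at 37 C under 5% CO2, luciferase detection reagent was dispensed and light output recorded.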
NS1 function inh: qHTS Assay for Inhibitors of Influenza NS1 Protein Function | AID 2326, 2010 | 270,000 tested, 0.4% active | Potency, µM (titrated, usually from 46.1 µM); calls by dose curve; further: actives are rising curves; nearly all actives have a fitted effect of over 50% in size
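Growth recovery, yeast-based: influenza A NS1 expressed in S. cerevisiae causes slow growth, and suppressors are detected by OD600. The parent strain without NS1 is used as positive control.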
AMA1 RON2 block: qHTS for Inhibitors of AMA1-RON; Towards Development of Antimalarial Drug Lead: Primary Screen; Potency, µM (doses to about 58.2 µM), actives largely listed as inhibitors; AID 720542, 2013; 360,000 tested, 0.2% active; Plasmodium falciparum AMA1 (3D7) - RON2 peptide interaction; AlphaScreen AMA1-biotinylated RON2 peptide binding; further: nearly all actives have a fitted effect of over 45% in size
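AMA1 (3D7) with his tag at 25 nM final met compounds first, then biotinylated RON2 peptide at 25 nM; detection used donor plus acceptor beads, 10 µg/mL apiece, read by AlphaScreen after 30 min at room temperature.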
Each line names hits and unclear results; the compound was inactive in the other large screens. Sampled rows, rich in hits. Any-hit rate of the full collection: about 12%. Unless noted, the call rests on the fitted dose curve; in most records, active means well fitted curve in the direction sought with a large enough effect; inconclusive means small, poorly fitted or top-dose-only effect, or another doubt; inactive means no such curve, though single readings can be large; an effect the other way counts as inactive or inconclusive.

Cc1cccnc1Nc1nc(-c2ccccc2)cs1	HCV inhibitor 15.8µM
CC(C)(C)N(Cc1ccc2c(c1)OCO2)C(=O)/C=C\S(=O)c1ccccc1 (centres undefined)	HCV inhibitor 11.2µM (no result: SARS PLP yeast, Pf growth 96h, Pf growth 48h, NS1 function inh)
COc1ccc(C2C(C#N)=C(C)NC(C)=C2C(=O)OC(C)C)c(OC)c1 (centres undefined)	Pf growth 96h 4.65µM, Pf growth 48h 7.38µM (no result: NS1 function inh)
c1ccc(N2CCN(c3nc4ccccc4n4cnnc34)CC2)cc1	Pf growth 96h 4.1µM (no result: Pf growth 48h)
Cc1c(NC(=O)CN2CCN(c3ccc([N+](=O)[O-])cc3)CC2)c(=O)n(-c2ccccc2)n1C	none (no result: NS1 function inh)
Nc1c(-c2ccc(Cl)cc2)cnn1-c1cccc(C(F)(F)F)c1	none
O=C(NC1CCCc2ccccc21)c1cccc(F)c1 (centres undefined)	none (no result: SARS PLP yeast, Pf growth 96h, Pf growth 48h, NS1 function inh)
Cc1cc2c(cc(C(=O)OC(C(=O)NC3CCCCC3)C(C)C)n2C)o1 (centres undefined)	HCV inhibitor 16µM, Pf growth 48h inconclusive (no result: NS1 function inh)
CN(CC/C=C1/c2ccccc2CSc2ccccc21)CCCO	HCV inhibitor inconclusive, Pf growth 96h 13.1µM, Pf growth 48h 11.7µM
c1ccc(-c2csc(Nc3ncccn3)n2)cc1	Pf growth 96h inconclusive
CCCCNC(=O)C(NC(=O)c1ccc(-c2ccccc2)cc1)C(=O)c1ccccc1 (centres undefined)	none (no result: SARS PLP yeast, HCV inhibitor, Pf growth 96h, Pf growth 48h, NS1 function inh)
CC(=O)Nc1cccc(-c2csc(Nc3ccccn3)n2)c1	HCV inhibitor 11µM
CSc1nn2c(C(F)(F)F)cc(C(F)(F)F)nc2c1C(N)=O	Pf growth 96h inconclusive, Pf growth 48h inconclusive
COc1ccc(S(=O)(=O)N2CCCCC2)cc1NC(=O)CCNC(=O)c1ccco1	Pf growth 96h inconclusive, Pf growth 48h 9.28µM (no result: NS1 function inh)
Oc1ccccc1C=NC1=NN(c2cccc(C(F)(F)F)c2)CC1	Pf growth 96h 2.1µM
CCOCC(=O)Nc1cc(Cl)c(OC)cc1OC	none (no result: HCV inhibitor, AMA1 RON2 block)
CCOC(=O)c1c(NC(=S)N2CCN(C)CC2)sc(C)c1-c1ccccc1	Pf growth 48h inconclusive
CC(C)(C)OC(=O)N1CCc2onc(-c3ccc(Cl)cc3)c2C1=O	none (no result: SARS PLP yeast, HCV inhibitor, Pf growth 96h, Pf growth 48h, NS1 function inh)
CCc1cccc(C)c1NC(=O)CN1CCN(S(=O)(=O)c2ccc(C(C)(C)C)cc2)CC1	HCV inhibitor 2µM, Pf growth 96h 0.93µM, Pf growth 48h 1.7µM (no result: SARS PLP yeast, NS1 function inh)
CC(Sc1nc2ccccc2c(=O)n1CC1CCCO1)C(=O)NC(C)c1ccccc1 (centres undefined)	Pf growth 48h inconclusive (no result: NS1 function inh)
CC1=C(C(=O)OC(C)C)C(c2ccc(C)o2)C(C(=O)OC(C)C)=C(C)N1	Pf growth 96h inconclusive, Pf growth 48h 10.4µM
CCN(C(=O)Cc1c(C(=O)O)[nH]c2ccccc12)c1ccc(OC)cc1	none (no result: NS1 function inh)
Nc1ncnc2c1C1(CCCCC1)Cc1ccccc1-2	SARS PLP yeast inconclusive, Pf growth 96h 8.3µM
O=C1/C(=N\S(=O)(=O)c2cccs2)C([n+]2cccc(Cc3ccccc3)c2)=C([O-])c2ccccc21	Pf growth 96h 0.74µM, Pf growth 48h 1.7µM
Cn1nc(-c2ccc(C(=O)N3CCN(Cc4ccccc4)CC3)cc2)c2ccccc2c1=O	HCV inhibitor inconclusive, Pf growth 96h 13.1µM (no result: Pf growth 48h)
CCn1nc(C)c(CNC(=O)c2cc(COc3ccccc3SC)on2)c1C	HCV inhibitor 13µM, Pf growth 48h inconclusive
CCOc1cc2[nH]c(=O)n(CC3CCC(C(=O)NCCC(C)C)CC3)c(=O)c2cc1OCC (centres undefined)	none (no result: SARS PLP yeast, Pf growth 96h, Pf growth 48h)
COc1ccc(C)cc1NC(=O)c1ccccc1NS(=O)(=O)c1ccc(Cl)s1	HCV inhibitor inconclusive, Pf growth 96h inconclusive, Pf growth 48h inconclusive
CCN(CC)c1ccc([C@H]2[C@@H]3CCCC[C@]3(O)CCN2CC(=O)NCc2ccco2)cc1	Pf growth 96h inconclusive, Pf growth 48h 10.4µM
CN(C)P(=O)(Nc1cccc2ccccc12)Nc1cccc2ccccc12	Pf growth 96h inconclusive, Pf growth 48h 4.7µM (no result: NS1 function inh)
Cc1ccc2c(c1)N(C(=O)CSc1nncn1C)C(C)(C)c1ssc(=S)c1-2	HCV inhibitor 10µM, Pf growth 48h inconclusive, AMA1 RON2 block inconclusive (no result: Pf growth 96h)
Cc1nn(-c2ccccc2)c2sc(C(=O)NNC(=O)COc3ccccc3)cc12	none
CCc1nn(C(C)C(=O)NCc2cccc(Cl)c2)c(=O)c2cc3occc3n12 (centres undefined)	HCV inhibitor 8.9µM
COC(=O)c1c(NC(=O)Cc2cccs2)sc(C)c1C	HCV inhibitor 11.2µM (no result: Pf growth 96h)
C/C(=N/NC(=O)C1CCCCC1)c1ccc([N+](=O)[O-])cc1	none
CC(Nc1nc(N2CCN(S(C)(=O)=O)CC2)nc2ccccc12)c1ccccc1 (centres undefined)	Pf growth 96h inconclusive, Pf growth 48h 7.4µM
N#Cc1cnn(-c2ccccc2)c1NC(=O)CN1CCN(c2ccccc2)CC1	none
Cc1onc(-c2ccccc2)c1C(=O)Nc1ccc(Br)cc1Cl	Pf growth 48h 15µM
Cc1cc(OCC(=O)Nc2cccnc2)c2c(C)cc(=O)oc2c1	Pf growth 96h inconclusive, Pf growth 48h inconclusive
Cc1ccc(C)c(S(=O)(=O)NCc2ccc(C(=O)N3CCCCCC3)cc2)c1	Pf growth 96h 7.38µM, Pf growth 48h inconclusive
CCN(CC)c1ccc(/C=N/NC(=O)c2nnn(-c3nonc3N)c2-c2ccc(C)cc2)cc1	Pf growth 96h 5.9µM, Pf growth 48h inconclusive
CC(C)(C)OC(=O)N1CCC[C@H]1C(=O)N/N=C/c1ccc2nccnc2c1	Pf growth 48h inconclusive
CCCN1C(=O)/C(=C/c2cc(C)n(C)c2C)SC1=Nc1ccc(OC)cc1	HCV inhibitor inconclusive, Pf growth 96h 13µM, Pf growth 48h inconclusive
O=C(CCN1CCCCCC1)Nc1cccc(Cl)c1	Pf growth 96h 2.1µM
O=C(O)CCc1ccc(-c2ccc(F)cc2)n1CC(=O)O	none
CC(C)(C)c1cc(NCCCn2ccnc2)n2ncc(-c3ccccc3)c2n1	HCV inhibitor inconclusive, Pf growth 96h inconclusive, Pf growth 48h inconclusive
COc1ccc(N2C(=O)N3[C@H](c4ccc(Br)cc4)[C@@H]4C(=O)N(C(C)(C)C)C(=O)[C@@H]4[C@]3(Cc3ccccc3)C2=O)cc1	Pf growth 96h inconclusive
Cc1ccc2cccc(OCCOCCOc3ccccc3Br)c2n1	HCV inhibitor inconclusive
CC(OC(=O)CNC(=O)COc1ccccc1)C(=O)N(C)Cc1ccccc1 (centres undefined)	none (no result: NS1 function inh)
COCCN(C(=O)Cn1nnc2ccccc21)C(C(=O)NC1CCCC1)c1cccc(OC)c1OC (centres undefined)	Pf growth 48h inconclusive
